We go through 4 sequences from paper PMC7862700, “An all-to-all approach to the identification of sequence-specific readers for epigenetic DNA modifications on cytosine”.

Common to all, as to experiment: DAPPL (digital affinity profiling via proximity ligation, sequencing); 10 mM Tris-HCl pH 7.5, 50 mM NaCl, 1 mM DTT, 4% glycerol, room temperature, 30 min; GST-TFs on glutathione beads, 16-mer random dsDNA library, 0.1% formaldehyde crosslink after washing; high values mean tight binding
Holding throughout (conditions): protein: recombinant; tags: N-terminal GST; dsDNA, one strand shown

The target of one assay is T1, SPIC (Homo sapiens, UniProt Q8N5J4 1-248).
T1 sequence: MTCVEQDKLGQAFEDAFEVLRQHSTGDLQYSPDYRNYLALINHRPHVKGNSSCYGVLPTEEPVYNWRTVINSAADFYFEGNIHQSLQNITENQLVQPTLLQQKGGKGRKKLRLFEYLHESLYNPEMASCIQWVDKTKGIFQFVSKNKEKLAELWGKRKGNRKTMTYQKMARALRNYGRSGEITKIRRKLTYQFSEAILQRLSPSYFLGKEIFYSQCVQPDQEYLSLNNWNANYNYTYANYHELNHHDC
The procedure, abridged:
(§1)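 Each value of binding signal is a hexamer's read frequency for a factor divided by the same hexamer's frequency in the tag-only sample. Barcoded, bead-captured GST fusions of human transcription factors made in yeast were pooled with that sample and incubated with 200 nmole of a random double-stranded 16-mer DNA library in Tris/NaCl/DTT/glycerol buffer at room temperature for 30 min. Washing, 0.1% formaldehyde crosslinking, proximity ligation, PCR and Illumina NextSeq500 sequencing followed.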

For a further assay, the target named is T2, ELK1 (Homo sapiens, UniProt P19419 1-428).
T2 sequence: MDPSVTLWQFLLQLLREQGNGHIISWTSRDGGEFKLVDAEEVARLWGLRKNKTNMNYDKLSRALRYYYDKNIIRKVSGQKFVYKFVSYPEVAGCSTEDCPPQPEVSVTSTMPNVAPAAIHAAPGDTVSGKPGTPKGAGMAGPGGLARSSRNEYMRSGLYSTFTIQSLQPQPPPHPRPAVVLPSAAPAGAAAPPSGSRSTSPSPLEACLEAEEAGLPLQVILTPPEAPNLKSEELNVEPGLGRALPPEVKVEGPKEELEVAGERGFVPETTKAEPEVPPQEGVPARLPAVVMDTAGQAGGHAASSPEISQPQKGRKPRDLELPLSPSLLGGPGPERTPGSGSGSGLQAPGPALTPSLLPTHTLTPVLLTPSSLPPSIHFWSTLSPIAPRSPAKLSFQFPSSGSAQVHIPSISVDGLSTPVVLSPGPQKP
The procedure, abridged: as §1

The target of a further assay is T3, GABPA (Homo sapiens, UniProt Q06546 1-454).
T3 sequence: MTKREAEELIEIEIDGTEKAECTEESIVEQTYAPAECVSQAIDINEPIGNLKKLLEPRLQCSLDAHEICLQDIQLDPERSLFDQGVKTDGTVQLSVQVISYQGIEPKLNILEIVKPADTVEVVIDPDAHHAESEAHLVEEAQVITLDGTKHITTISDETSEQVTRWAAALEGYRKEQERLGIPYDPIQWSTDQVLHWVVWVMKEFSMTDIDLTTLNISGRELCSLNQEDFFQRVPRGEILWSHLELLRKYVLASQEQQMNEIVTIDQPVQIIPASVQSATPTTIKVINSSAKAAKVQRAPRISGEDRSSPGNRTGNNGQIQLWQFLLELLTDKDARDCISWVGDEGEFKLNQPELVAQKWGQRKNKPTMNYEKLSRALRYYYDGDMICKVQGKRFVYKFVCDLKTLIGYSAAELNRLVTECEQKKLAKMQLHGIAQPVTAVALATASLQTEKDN
The procedure, abridged:
as §1

Another assay deals with T4, ERG (Homo sapiens, UniProt P11308 1-479).
T4 sequence: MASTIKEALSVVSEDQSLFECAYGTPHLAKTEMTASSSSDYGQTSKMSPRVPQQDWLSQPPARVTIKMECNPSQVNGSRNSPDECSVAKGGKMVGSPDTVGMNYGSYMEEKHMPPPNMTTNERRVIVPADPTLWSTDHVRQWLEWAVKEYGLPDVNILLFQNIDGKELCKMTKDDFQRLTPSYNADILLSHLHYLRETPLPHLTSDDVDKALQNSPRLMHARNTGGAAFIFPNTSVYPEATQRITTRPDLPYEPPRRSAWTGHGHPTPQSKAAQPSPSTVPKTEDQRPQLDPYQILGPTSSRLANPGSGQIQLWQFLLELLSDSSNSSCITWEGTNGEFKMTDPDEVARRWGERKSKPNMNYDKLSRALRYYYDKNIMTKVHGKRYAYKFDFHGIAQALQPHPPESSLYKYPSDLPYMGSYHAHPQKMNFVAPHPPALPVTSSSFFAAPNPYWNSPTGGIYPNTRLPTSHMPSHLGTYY
A digest of the protocol: as §1

A further assay addresses ELF1 (Homo sapiens, UniProt P32519 1-619). The procedure, abridged: as §1
The target of a further assay is T5, EHF (Homo sapiens, UniProt Q9NZC4 1-300).
T5 sequence: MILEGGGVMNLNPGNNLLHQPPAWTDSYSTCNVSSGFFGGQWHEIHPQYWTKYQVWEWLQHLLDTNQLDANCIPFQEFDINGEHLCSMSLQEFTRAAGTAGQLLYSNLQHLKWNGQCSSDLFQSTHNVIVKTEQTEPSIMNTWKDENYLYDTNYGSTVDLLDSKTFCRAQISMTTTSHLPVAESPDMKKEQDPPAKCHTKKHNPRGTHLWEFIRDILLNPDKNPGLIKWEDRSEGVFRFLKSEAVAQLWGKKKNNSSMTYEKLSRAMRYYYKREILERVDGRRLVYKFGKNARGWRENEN
The procedure, abridged: as §1

A further assay addresses T6, ERF (Homo sapiens, UniProt P50548 1-548).
T6 sequence: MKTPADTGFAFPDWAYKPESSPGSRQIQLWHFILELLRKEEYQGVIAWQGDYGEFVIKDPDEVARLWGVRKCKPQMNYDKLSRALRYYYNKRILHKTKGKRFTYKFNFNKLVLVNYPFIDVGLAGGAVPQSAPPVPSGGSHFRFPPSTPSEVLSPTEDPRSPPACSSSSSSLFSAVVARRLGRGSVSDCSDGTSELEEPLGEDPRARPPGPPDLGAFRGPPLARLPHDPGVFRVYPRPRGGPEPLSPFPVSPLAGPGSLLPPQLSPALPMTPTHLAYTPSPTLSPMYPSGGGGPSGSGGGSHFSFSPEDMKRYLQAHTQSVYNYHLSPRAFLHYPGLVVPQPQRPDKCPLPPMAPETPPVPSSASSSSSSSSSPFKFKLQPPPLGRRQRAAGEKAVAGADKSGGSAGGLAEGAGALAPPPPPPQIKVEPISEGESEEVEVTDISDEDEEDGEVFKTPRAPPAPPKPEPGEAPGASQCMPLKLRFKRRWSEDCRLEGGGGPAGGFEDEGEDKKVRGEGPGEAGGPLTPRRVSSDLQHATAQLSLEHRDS
A digest of the protocol: as §1

The target in a further assay is T7, ELK3 (Homo sapiens, UniProt P41970 1-407).
T7 sequence: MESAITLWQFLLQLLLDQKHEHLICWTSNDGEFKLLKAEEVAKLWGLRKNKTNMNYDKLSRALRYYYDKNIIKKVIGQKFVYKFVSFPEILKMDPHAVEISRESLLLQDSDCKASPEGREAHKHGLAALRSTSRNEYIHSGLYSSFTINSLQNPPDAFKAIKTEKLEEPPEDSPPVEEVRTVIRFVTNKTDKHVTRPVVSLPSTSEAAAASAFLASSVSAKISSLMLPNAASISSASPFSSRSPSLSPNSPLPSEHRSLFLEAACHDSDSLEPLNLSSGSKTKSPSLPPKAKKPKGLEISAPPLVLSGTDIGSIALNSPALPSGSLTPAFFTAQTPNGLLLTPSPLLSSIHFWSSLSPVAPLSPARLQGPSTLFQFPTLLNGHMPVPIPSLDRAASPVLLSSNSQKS
A digest of the protocol: as §1

The next assay has as its target ELF4 (Homo sapiens, UniProt Q99607 1-663). The procedure, abridged:
as §1

In another assay the target is T8, ETV2 (Homo sapiens, UniProt O00321 1-342).
T8 sequence: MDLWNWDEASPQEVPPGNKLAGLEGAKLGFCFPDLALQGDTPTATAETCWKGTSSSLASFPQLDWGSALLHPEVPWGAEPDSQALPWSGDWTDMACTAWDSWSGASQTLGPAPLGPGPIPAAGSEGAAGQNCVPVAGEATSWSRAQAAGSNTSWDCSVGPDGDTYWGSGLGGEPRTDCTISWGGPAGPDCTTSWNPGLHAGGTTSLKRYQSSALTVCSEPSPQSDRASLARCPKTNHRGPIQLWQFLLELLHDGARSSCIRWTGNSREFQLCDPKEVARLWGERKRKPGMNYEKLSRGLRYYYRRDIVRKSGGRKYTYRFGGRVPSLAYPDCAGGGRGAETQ
The procedure, abridged: as §1

Another assay has as its target T9, ELF3 (Homo sapiens, UniProt P78545 1-371).
T9 sequence: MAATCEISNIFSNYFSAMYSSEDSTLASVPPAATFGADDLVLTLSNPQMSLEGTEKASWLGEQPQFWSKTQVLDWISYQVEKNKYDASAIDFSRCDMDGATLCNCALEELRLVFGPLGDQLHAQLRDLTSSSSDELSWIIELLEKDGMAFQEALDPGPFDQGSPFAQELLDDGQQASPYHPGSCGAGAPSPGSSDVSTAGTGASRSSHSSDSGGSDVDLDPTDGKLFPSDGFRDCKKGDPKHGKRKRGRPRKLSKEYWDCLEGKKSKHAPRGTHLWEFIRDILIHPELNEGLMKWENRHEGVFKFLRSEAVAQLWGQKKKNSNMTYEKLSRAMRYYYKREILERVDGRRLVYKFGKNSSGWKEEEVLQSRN
A digest of the protocol:
as §1

In another assay the target is ETV1 (Homo sapiens, UniProt P50549 1-477). The procedure, abridged: as §1
The next assay has as its target T10, ETV3L (Homo sapiens, UniProt Q6ZN32 1-361).
T10 sequence: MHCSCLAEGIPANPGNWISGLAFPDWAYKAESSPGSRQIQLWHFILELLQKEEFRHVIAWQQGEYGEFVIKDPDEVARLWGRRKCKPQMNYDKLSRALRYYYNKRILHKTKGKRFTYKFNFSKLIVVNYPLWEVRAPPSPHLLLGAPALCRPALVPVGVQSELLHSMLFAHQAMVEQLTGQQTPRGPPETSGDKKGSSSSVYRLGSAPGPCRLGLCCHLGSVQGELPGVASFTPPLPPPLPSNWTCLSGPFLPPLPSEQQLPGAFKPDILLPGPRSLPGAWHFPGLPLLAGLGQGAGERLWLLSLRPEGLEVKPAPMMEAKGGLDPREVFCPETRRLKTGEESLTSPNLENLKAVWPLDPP
The procedure, abridged: as §1

A further assay has as its target T11, ETV3 (Homo sapiens, UniProt P41162-2 1-143).
T11 sequence: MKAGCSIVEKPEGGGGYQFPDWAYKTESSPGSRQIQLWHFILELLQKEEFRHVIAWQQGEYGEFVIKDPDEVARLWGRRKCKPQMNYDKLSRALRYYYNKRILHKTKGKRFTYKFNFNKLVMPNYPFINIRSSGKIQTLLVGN
The procedure, abridged:
as §1

Sequence of ETV1 (P50549 whole entry): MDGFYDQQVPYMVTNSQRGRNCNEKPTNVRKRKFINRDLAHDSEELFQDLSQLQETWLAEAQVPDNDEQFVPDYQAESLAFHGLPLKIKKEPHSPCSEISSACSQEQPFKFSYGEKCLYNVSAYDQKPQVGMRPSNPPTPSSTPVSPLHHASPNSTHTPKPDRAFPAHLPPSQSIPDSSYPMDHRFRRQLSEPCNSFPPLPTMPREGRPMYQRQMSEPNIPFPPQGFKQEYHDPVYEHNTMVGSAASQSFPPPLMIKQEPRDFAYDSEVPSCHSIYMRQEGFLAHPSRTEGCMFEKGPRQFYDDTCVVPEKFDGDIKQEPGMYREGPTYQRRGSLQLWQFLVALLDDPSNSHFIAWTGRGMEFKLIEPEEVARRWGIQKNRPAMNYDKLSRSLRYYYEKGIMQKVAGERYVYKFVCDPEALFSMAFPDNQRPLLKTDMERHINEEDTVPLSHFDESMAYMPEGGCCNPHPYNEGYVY
Sequence of ELF1 (P32519 whole entry): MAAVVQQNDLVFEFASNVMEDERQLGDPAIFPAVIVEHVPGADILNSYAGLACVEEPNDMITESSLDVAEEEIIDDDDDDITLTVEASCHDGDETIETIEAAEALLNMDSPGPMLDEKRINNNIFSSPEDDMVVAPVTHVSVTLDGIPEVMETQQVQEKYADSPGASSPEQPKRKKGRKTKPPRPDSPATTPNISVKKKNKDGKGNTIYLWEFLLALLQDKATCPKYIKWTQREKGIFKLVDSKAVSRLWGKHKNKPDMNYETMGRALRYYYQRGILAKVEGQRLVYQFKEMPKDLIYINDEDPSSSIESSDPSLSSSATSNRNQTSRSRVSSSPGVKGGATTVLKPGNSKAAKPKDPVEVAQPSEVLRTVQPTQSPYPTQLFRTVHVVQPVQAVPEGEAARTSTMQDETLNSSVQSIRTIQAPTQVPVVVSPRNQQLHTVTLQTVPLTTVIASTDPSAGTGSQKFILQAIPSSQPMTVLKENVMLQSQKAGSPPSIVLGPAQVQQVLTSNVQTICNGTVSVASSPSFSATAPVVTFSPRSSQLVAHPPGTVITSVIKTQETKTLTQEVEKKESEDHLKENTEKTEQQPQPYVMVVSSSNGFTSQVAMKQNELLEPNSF
Sequence of ELF4 (Q99607 whole entry): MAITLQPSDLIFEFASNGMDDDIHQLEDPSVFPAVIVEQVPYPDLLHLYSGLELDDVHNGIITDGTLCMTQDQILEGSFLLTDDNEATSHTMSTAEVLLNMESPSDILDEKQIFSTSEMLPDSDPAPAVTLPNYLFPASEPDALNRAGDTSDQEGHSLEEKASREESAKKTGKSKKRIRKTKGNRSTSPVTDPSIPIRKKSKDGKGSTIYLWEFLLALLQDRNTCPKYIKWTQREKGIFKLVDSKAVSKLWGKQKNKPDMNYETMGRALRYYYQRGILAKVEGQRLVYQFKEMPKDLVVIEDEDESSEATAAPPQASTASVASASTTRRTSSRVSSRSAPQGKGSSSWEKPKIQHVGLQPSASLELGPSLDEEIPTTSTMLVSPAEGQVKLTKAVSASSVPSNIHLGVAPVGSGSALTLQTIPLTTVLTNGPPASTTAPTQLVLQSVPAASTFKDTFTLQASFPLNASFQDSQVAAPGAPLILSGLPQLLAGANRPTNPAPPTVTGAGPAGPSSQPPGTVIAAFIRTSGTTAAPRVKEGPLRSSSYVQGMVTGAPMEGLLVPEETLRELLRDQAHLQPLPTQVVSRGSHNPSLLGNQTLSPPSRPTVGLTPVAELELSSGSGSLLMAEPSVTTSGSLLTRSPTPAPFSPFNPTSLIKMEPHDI

In the case of TGTAGA, the binding signal in the assay with SPIC is 1.1 fold enrichment (6-mer frequency, TF over GST control).

For the sequence ACTAGA, the binding signal is 1.02 fold enrichment (6-mer frequency, TF over GST control) in the assay with ELK1; 1.01 fold enrichment (6-mer frequency, TF over GST control) with GABPA; 1 fold enrichment (6-mer frequency, TF over GST control) with ERG; 1.02 fold enrichment (6-mer frequency, TF over GST control) in the assay with ELF1; 1.01 fold enrichment (6-mer frequency, TF over GST control) with EHF; 1.03 fold enrichment (6-mer frequency, TF over GST control) with SPIC. In addition, the binding signal in the assay with ERF was 1.05 fold enrichment (6-mer frequency, TF over GST control).

With TGGATC, the binding signal in the assay with ELK1 was 1.01 fold enrichment (6-mer frequency, TF over GST control); in the assay with ERG, 1.02 fold enrichment (6-mer frequency, TF over GST control); in the assay with EHF, 1 fold enrichment (6-mer frequency, TF over GST control); with ELK3 it was 1.09 fold enrichment (6-mer frequency, TF over GST control); in the assay with SPIC, 1.11 fold enrichment (6-mer frequency, TF over GST control); with ELF4, 1.02 fold enrichment (6-mer frequency, TF over GST control). Further, the binding signal with ETV2 was 1.03 fold enrichment (6-mer frequency, TF over GST control); with ELF3, 1.06 fold enrichment (6-mer frequency, TF over GST control); in the assay with ETV1, 1.01 fold enrichment (6-mer frequency, TF over GST control); in the assay with ETV3L, 1.12 fold enrichment (6-mer frequency, TF over GST control).

As to CAGACT, the binding signal was 1.01 fold enrichment (6-mer frequency, TF over GST control) in the assay with ELK1; 1.06 fold enrichment (6-mer frequency, TF over GST control) with GABPA; 1.02 fold enrichment (6-mer frequency, TF over GST control) in the assay with ELF1; 1.05 fold enrichment (6-mer frequency, TF over GST control) with EHF; 1.05 fold enrichment (6-mer frequency, TF over GST control) with SPIC; 1.07 fold enrichment (6-mer frequency, TF over GST control) with ELF4. The binding signal is 1.04 fold enrichment (6-mer frequency, TF over GST control) in the assay with ETV2; 1.04 fold enrichment (6-mer frequency, TF over GST control) in the assay with ELF3; 1.05 fold enrichment (6-mer frequency, TF over GST control) in the assay with ETV1; 1.01 fold enrichment (6-mer frequency, TF over GST control) in the assay with ETV3.
